Experimental data published in the supplement of paper PMC13380429.

Each compound was assayed on Vero E6 infected with SARS-CoV-2 (assay: SARS-CoV-2 infection rate relative to infected DMSO; higher = more infection, active = 60 or less). Details: 24 h.

| Structure (SMILES) | SARS-CoV-2 infection rate |
| --- | --- |
| Cn1c2c(c3ccccc31)CCNCC2 (10 µM) | 103% (inactive) |
| CC(C)N(CC[C@H](c1ccccc1)c1cc(CO)ccc1O)C(C)C [5-hydroxymethyl-tolterodine] (10 µM) | 94.5% (inactive) |
| CCOC(=O)c1ccc(C#Cc2ccc3c(c2)C(C)(C)CCS3)nc1 [tazarotene] (10 µM) | 93% (inactive) |
| COCCCOc1ccnc(C[S+]([O-])c2nc3ccccc3[nH]2)c1C (stereo not given) [rabeprazole] (10 µM) | 106% (inactive) |
| NCC[C@H](O)C(=O)N[C@@H]1C[C@H](N)[C@@H](O[C@H]2O[C@H](CN)[C@@H](O)[C@H](O)[C@H]2O)[C@H](O)[C@H]1O[C@H]1O[C@H](CO)[C@@H](O)[C@H](N)[C@H]1O [amikacin] (10 µM) | 91% (inactive) |
| COc1cc2c(cc1OC)[C@H](C)NCC2 [Isoquinoline,-6,7-dimethoxy-1-methyl-1,2,3,4-tetrahydro,] (10 µM) | 105% (inactive) |
| Nc1nc2c(c(N3CCNCC3)n1)CCC1=C2[C@@H]2CCCC[C@@H]2O1 (10 µM) | 83.5% (inactive) |
| CN1C[C@H](CNC(=O)OCc2ccccc2)C[C@@H]2c3cccc4c3c(cn4C)C[C@H]21 [metergoline] (10 µM) | 97.5% (inactive) |
| COc1ccc(C2CC(c3c(O)cc(C)oc3=O)=NCCS2)c(OC)c1 (stereo not given) (10 µM) | 101% (inactive) |
| CC(C)C[C@H](NC(=O)N1CCCCCC1)C(=O)N[C@H](Cc1cn(C)c2ccccc12)C(=O)N[C@H](Cc1ccccn1)C(=O)O (10 µM) | 100% (inactive) |
| Nc1nc(=O)c(Br)c(-c2ccccc2)[nH]1 [bropirimine] (10 µM) | 99.5% (inactive) |
| O=C(Nc1c(Cl)cncc1Cl)c1ccc(OC(F)F)c(OCC2CC2)c1 [roflumilast] (10 µM) | 97% (inactive) |
| Cn1cc(CCn2cnc(-c3cnn(C)c3)c2-c2ccc(C#N)cc2)cn1 (10 µM) | 97% (inactive) |
| C[C@@H](O)[C@@H]1NC(=O)[C@H](CCCCN)NC(=O)[C@@H](Cc2c[nH]c3ccccc23)NC(=O)[C@H](Cc2ccccc2)NC(=O)[C@@H](NC(=O)[C@H](N)Cc2ccccc2)CSSC[C@@H](C(=O)N[C@H](CO)[C@@H](C)O)NC1=O [octreotide] (10 µM) | 102% (inactive) |
| Cc1ccc(NC2=NCCN2)c(Cl)c1 [tolonidine] (10 µM) | 98.5% (inactive) |
| CCOc1ccc2nc3cc(N)ccc3c(N)c2c1 [ethacridine-lactate-monohydrate] (10 µM) | 95.5% (inactive) |
| O=C(O)c1cc(/N=N/c2ccc(O)c(C(=O)O)c2)ccc1O [olsalazine] (10 µM) | 104% (inactive) |
| C[N+]1(C)[C@@H]2C[C@@H](OC(=O)[C@H](CO)c3ccccc3)C[C@H]1[C@@H]1O[C@@H]12 [methscopolamine] (10 µM) | 96% (inactive) |
| C=C[C@@]1(C)CC(=O)[C@]2(O)[C@@]3(C)[C@@H](O)CCC(C)(C)[C@@H]3[C@H](OC(=O)CCN(C)C)[C@H](OC(C)=O)[C@@]2(C)O1 [colforsin-daproate] (0.833333 µM) | 88.5% (inactive) |
| N[C@H](Cc1cc(I)c(Oc2ccc(O)c(I)c2)c(I)c1)C(=O)O [liothyronine-(isomer)] (10 µM) | 106% (inactive) |

| Structure (SMILES) | SARS-CoV-2 infection rate |
| --- | --- |
| CC(C)(C)C(=O)Oc1ccc(S(=O)(=O)Nc2ccccc2C(=O)NCC(=O)O)cc1 [sivelestat] (10 µM) | 95% (inactive) |
| CN(Cc1ccc(C(C)(C)C)cc1)Cc1cccc2ccccc12 [butenafine] (10 µM) | 71% (inactive) |
| N[C@H]1CCN(O)C1=O (10 µM) | 99.2% (inactive) |
| CN(C)c1ccc(C(=C2C=CC(=[N+](C)C)C=C2)c2ccc(N(C)C)cc2)cc1 [crystal-violet] (10 µM) | 114% (inactive) |
| Clc1cccc(-c2nnnn2Cc2cccnc2)c1Cl (10 µM) | 99.5% (inactive) |
| CCC(=O)O[C@]1(C(=O)COC(C)=O)CC[C@H]2[C@@H]3C[C@H](C)C4=CC(=O)C=C[C@]4(C)[C@H]3[C@@H](O)C[C@@]21C [methylprednisolone-aceponate] (10 µM) | 108% (inactive) |
| CC[N+](CC)(CCCNC1=CC(=O)C(NCCC[N+](CC)(CC)Cc2ccccc2)=CC1=O)Cc1ccccc1 [benzoquinonium-dibromide] (10 µM) | 113% (inactive) |
| COc1ccc(-c2nc3cc(C4=NNC(=O)CC4C)ccc3[nH]2)cc1 (stereo not given) [pimobendan] (10 µM) | 94% (inactive) |
| Nc1n[n+]([O-])c2ccccc2[n+]1[O-] [tirapazamine] (10 µM) | 99.5% (inactive) |
| O=C(CCBr)N1CC[N+]2(CC1)CC[N+]1(CCN(C(=O)CCBr)CC1)CC2 [spirobromin] (10 µM) | 112% (inactive) |
| Cc1c(NC(=O)c2cc3c(s2)CCCC3)cccc1-c1cn(C)c(=O)c(Nc2ccc(C3C(=O)N(C)CCN3C)cc2)n1 (stereo in doubt) (10 µM) | 69% (inactive) |
| CC[C@H](NC(=O)c1c(O)c(-c2ccccc2)nc2ccccc12)c1ccccc1 [talnetant] (10 µM) | 117% (inactive) |
| COc1ccc(C(C)=O)c(O)c1 [paeonol] (10 µM) | 100% (inactive) |
| NC(=O)NCCN1CCN(c2cccc(C(F)(F)F)c2)CC1 [fluprazine] (10 µM) | 106% (inactive) |
| C=C[C@]1(C)CC[C@@H](C(=C)C)C[C@H]1C(=C)C [beta-elemene] (10 µM) | 111% (inactive) |
| CS(=O)(=O)Oc1ccc2c(NC(N)=O)c(C(=O)c3ccc(Cl)cc3Cl)oc2c1 [lirimilast] (10 µM) | 101% (inactive) |
| O[C@H]1[C@H](O)[C@@H](O)CN2CC[C@H](O)[C@H]12 [castanospermine] (10 µM) | 112% (inactive) |
| NC(=O)c1ccc(-c2nc(-c3ccccn3)c(-c3ccc4c(c3)OCO4)[nH]2)cc1 (10 µM) | 109% (inactive) |
| N[C@@H](CC(=O)N1CCn2c(nnc2C(F)(F)F)C1)Cc1cc(F)c(F)cc1F [sitagliptin] (10 µM) | 98% (inactive) |
| COc1ccc(S(=O)(=O)N2CCC[C@H]2C(=O)Nc2cc(C)cc(C)c2)cc1 (10 µM) | 113% (inactive) |
